These results are taken from the supplement of paper PMC4683952.

Where a name gives a salt, the structure may show the parent alone. Among all 1,200 compounds or so, about 50 (4%) showed activity. The list comes from a sample in which actives are over-represented; it also holds similar structures and randomly drawn compounds. Values without a mark were called inactive. Cut-off read from the data, not from the text of the source: all actives reach 1.3 or more but so do some inactives.

This test has as its system Lgr5 (MarsCy1-Lgr5-EGFP, U2OS). The test is described as follows: cell-surface Lgr5 expression (SCi1 fluorescence, background-subtracted) relative to WT DMSO (fold of DMSO control); higher = more Lgr5 at the plasma membrane, active = hit call of the paper. As to conditions: U2OS MarsCy1-Lgr5-EGFP stable; treatment time: overnight; 16 µM; library: Johns Hopkins Clinical Compound Library.
With `COc1cc(C2c3cc4c(cc3C(O)C(CO)C2C(=O)O)OCO4)cc(OC)c1OC.COc1cc(C2c3cc4c(cc3C(O)C(CO)C2C(=O)O)OCO4)cc(OC)c1OC.COc1cc(C2c3cc4c(cc3C(O)C3COC(=O)C23)OCO4)cc(OC)c1OC.COc1cc(C2c3cc4c(cc3C(O)C3COC(=O)C23)OCO4)cc(OC)c1OC` (stereo unspecified) [Podophyllum resin], the “cell-surface Lgr5 expression” value is 1.55 (active).

Turning to `CC(N)C(O)c1ccccc1` (stereo unspecified) [Norephedrine Hydrochloride (Phenylpropanolamine)], the “cell-surface Lgr5 expression” value was 1.19.

In the case of `C=C[C@H]1CN2CC[C@H]1C[C@@H]2[C@@H](O)c1ccnc2ccccc12` [Cinchonine sulfate], the “cell-surface Lgr5 expression” value was 1.25.

In the case of `CCN(CC)C(=O)N[C@H]1C=C2c3cccc4[nH]cc(c34)C[C@H]2N(C)C1` [Lisuride], the “cell-surface Lgr5 expression” value was 1.1.

Regarding `[S]=[Sb][S][Sb]=[S]` [Antimony (III) sulfide], the “cell-surface Lgr5 expression” value is 1.26.

`NC(=O)CN1CC(O)CC1=O` (stereo unspecified) [Oxiracetam]: the “cell-surface Lgr5 expression” value is 1.36 (active).

As to `COc1ccc(O)c(C(C)(C)C)c1.COc1ccc(O)cc1C(C)(C)C` [Butylated hydroxyanisole], the “cell-surface Lgr5 expression” value is 1.15.

Consider `C=CCN1C[C@H](C(=O)N(CCCN(C)C)C(=O)NCC)C[C@@H]2c3cccc4[nH]cc(c34)C[C@H]21` [Cabergoline], for which the “cell-surface Lgr5 expression” value is 0.958.

As for `ClC1=C(Cl)C2(Cl)C(CBr)CC1(Cl)C2(Cl)Cl` (stereo unspecified) [Bromocyclen], the “cell-surface Lgr5 expression” value is 1.24.

Consider `C[C@]12Cc3c[nH]nc3C[C@@H]1CC[C@@H]1[C@@H]2CC[C@@]2(C)[C@H]1CC[C@]2(C)O` [Stanozolol], for which the “cell-surface Lgr5 expression” value is 1.03.

`C=C1C[C@@H]2[C@H](CC[C@]3(C)C(=O)CC[C@@H]23)[C@@]2(C)C=CC(=O)C=C12` [Exemestane]: the “cell-surface Lgr5 expression” value was 1.48.

As to `C[C@]12CCC(=O)C(O)=C1CC[C@@H]1[C@@H]2CC[C@]2(C)C(=O)CC[C@@H]12` [Formestane (4-Androsten-4-ol-3,17-dione)], the “cell-surface Lgr5 expression” value was 1.18.

On to `C[C@]12CC[C@H](O)CC1=CC[C@@H]1[C@@H]2CC[C@]2(C)C(=O)CC[C@@H]12` [Prasterone (dehydroisoandrosterone)], for which the “cell-surface Lgr5 expression” value was 1.09.

Regarding `C[C@]12CC[C@H](O)CC1=CC[C@@H]1[C@@H]2CC[C@]2(C)C(=O)CC[C@@H]12` [Prasterone (DHEA, dehydroepiandrosterone)], the “cell-surface Lgr5 expression” value is 1.33 (active).

As to `C=CCN=C=S` [Allyl isothiocyanate], the “cell-surface Lgr5 expression” value was 0.99.

As for `N[C@@H](Cc1ccc(N(CCCl)CCCl)cc1)C(=O)O` [Melphalan], the “cell-surface Lgr5 expression” value is 1.14.

`CC(C)(C)NCC(O)c1ccccc1Cl` (stereo unspecified) [Tulobuterol]: the “cell-surface Lgr5 expression” value was 1.42 (active).

Take `CN(C)C(=O)Oc1cc(OC(=O)N(C)C)cc(C(O)CNC(C)(C)C)c1` (stereo unspecified) [Bambuterol]: the “cell-surface Lgr5 expression” value was 1.21.

On to `C1CN1c1nc(N2CC2)nc(N2CC2)n1` [Triethylenemelamine], for which the “cell-surface Lgr5 expression” value is 1.39.

Turning to `[O-][n+]1ccccc1[S-].[O-][n+]1ccccc1[S-].[Zn+2]` [Pyrithione zinc (1-Hydroxypyridine-2-Thione Zinc Salt)], the “cell-surface Lgr5 expression” value is 0.923.

`CN1C[C@H](C(=O)N[C@]2(C)O[C@@]3(O)[C@@H]4CCCN4C(=O)[C@H](Cc4ccccc4)N3C2=O)C[C@@H]2c3cccc4[nH]cc(c34)C[C@H]21` [Dihydroergotamine methanesulfonate]: the “cell-surface Lgr5 expression” value is 0.612.
